High-throughput results deposited in PubChem BioAssay by The Scripps Research Institute Molecular Screening Center.
Compounds with a hit are over-represented: about 3.5% of the library has one in this group of screens.
FBW7 act = activators of human E3 ligase FBW7. Q969H0. AlphaScreen FBW7–phospho-cyclin E peptide binding, activator screen. normalized activity (activation), % at 26.1 µM. actives 0.13% (n = 650,000). AID 1259310; in the data active = normalized activity above about 1.9%;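 note: purified mutant Fbw7 with reduced substrate affinity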
TEAD-YAP inh = TEAD-YAP interaction inhibition; HEK-TIYL cells, TEAD-Gal4/YAP UAS-luciferase luminescence; inhibition, % at 9.12 µM; actives 1.4% (n = 640,000); AID 1259422; in the data active = inhibition above about 32%;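 note: 0% = median of test compound wells and 100% = reference inhibitor wells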
MITF inh = inhibitors of human MITF; AlphaScreen MITF homodimerization, bead proximity signal; actives 0.91% (n = 650,000); O75030; inhibition, % at 2.6 µM; in the data active = inhibition above about 50%;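 note: 0% = vehicle wells with protein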
GPR151 ag = human GPR151 activation | Q8TDV0 | PathHunter beta-arrestin GPR151 cells, luminescence | activation, % at 11.2 µM | actives 1% (n = 650,000) | AID 1508602; in the data active = activation above about 4.9%;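 note: 0% = median of compound wells and 100% = cells with positive control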
Target sequence (Q8TDV0 whole entry, looked up): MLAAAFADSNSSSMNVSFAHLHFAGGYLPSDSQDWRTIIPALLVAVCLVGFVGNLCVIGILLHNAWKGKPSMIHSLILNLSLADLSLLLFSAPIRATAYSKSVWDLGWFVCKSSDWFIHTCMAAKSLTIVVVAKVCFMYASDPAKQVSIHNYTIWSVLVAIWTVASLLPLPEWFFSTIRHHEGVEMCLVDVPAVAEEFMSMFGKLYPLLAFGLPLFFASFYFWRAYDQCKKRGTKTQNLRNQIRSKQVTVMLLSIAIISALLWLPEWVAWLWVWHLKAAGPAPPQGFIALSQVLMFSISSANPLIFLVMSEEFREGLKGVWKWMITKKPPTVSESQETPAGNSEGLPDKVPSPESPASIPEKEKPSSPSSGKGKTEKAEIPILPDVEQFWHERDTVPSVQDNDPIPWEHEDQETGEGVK
Numbers without * were called inactive.

SMILES	FBW7 act	TEAD-YAP inh	MITF inh	GPR151 ag
CCCCC(=O)N/N=C/c1ccccc1	0.1	-10.8	0.0	1.1
c1cnc2c(-c3cnc4c(Nc5ccc6[nH]ccc6c5)nccn34)cccc2c1	-0.7	54.8*	6.8	0.0
O=C(Oc1ccc(NS(=O)(=O)c2ccccc2)c2ccccc12)c1ccccc1	0.2	76.5*	-2.7	0.2
O=[N+]([O-])c1cccc(S(=O)(=O)N2CCc3ccccc32)c1	-0.4	32.4*	3.0	0.5
O=C(Nc1noc2ccccc12)c1ccc(F)cc1	0.2	44.3*	-7.4	-11.5
CCN(C1CCCCC1)S(=O)(=O)c1ccc(C(=O)Nc2ccc(F)cc2)cc1	0.2	33.3*	-0.8	0.8
CCOc1ccc(S(=O)(=O)N(C(=O)c2ccncc2)c2ccc3oc(C)c(C(=O)OC)c3c2)cc1	-0.1	63.8*	-7.6	3.3
CCOc1ccc2nc(NCCCO)[nH]c2c1	-0.1	-8.7	0.5	0.1
O=C(Nc1cc(Sc2ccc(F)cc2)cc([N+](=O)[O-])c1)c1oc(=O)c2ccccc2c1-c1ccccc1	0.1	-4.0	4.0	-1.9
CC(=O)Nc1ccc2c(c1)C1C=CCC1C(c1ccc([N+](=O)[O-])cc1)N2 (stereo unspecified)	0.1	2.9	7.4	-0.7
O=C(Nc1ccc(O)cc1)c1ccc2ccccc2c1	0.0	46.6*	-1.9	-1.2
CCOc1ccc(-n2c(CNC(=O)c3ccc(S(=O)(=O)N4CCOCC4)cc3)nnc2SCC(=O)Nc2cc(C)ccc2C)cc1	0.4	-4.1	1.1	0.4
CN1CC(=O)N2CCN(C(=O)c3ccc(C(F)(F)F)cc3)C[C@@H]2C1=O	-0.3	-4.1	0.6	0.7
Nc1ccc(C(=O)OCCCc2nc3cc4ccccc4cc3[nH]2)cc1	0.0	6.9	8.2	2.8
CCCc1cc(=O)[nH]c(SCc2nc3ccccc3n2C)n1	-0.8	-5.2	19.7	-0.9
COc1cccc(/C=C2\SC(=S)N(CCCCCC(=O)O)C2=O)c1	0.2	65.7*	13.4	-0.9
CCOC(=O)C1=C(CSc2nc(C)c(C)c(C)c2C#N)OC(N)=C(C#N)C1c1ccc(OC)cc1 (stereo unspecified)	0.0	-0.8	12.0	0.5
COC(=O)c1ccc(C2CC(=O)N3C(=C2C#N)SCC3(O)c2ccc(C)cc2)cc1 (stereo unspecified)	0.0	49.0*	1.2	-2.0
COc1cc(OC)c(OC)cc1CNc1nc(C)c(-c2ccn(CCO)n2)s1	-0.1	37.1*	14.7	-0.3
CCOc1ccc(-c2cc(=O)n(CC(=O)NCc3cccs3)cn2)cc1	0.1	43.9*	5.1	-1.6
O=C(NCc1cccc(Cl)c1)c1cc2c(=O)n3ccccc3nc2s1	-0.1	-4.9	5.9	2.5
COc1ccc(C)cc1S(=O)(=O)N1CCC(C(=O)Nc2ccc3c(c2)OCO3)CC1	0.0	-2.0	-11.1	1.1
CCN(c1ncnc(N)c1[N+](=O)[O-])C1CCCCC1	-0.3	51.3*	21.3	0.2
CCSc1nc2sccn2c(=O)c1C(=O)Nc1cccc(Oc2ccccc2)c1	-0.3	6.3	0.3	0.0
COc1ccc(Br)cc1/C=C1\N=C(c2ccc(Cl)cc2)OC1=O	0.3	0.7	10.8	0.6
SMILES	FBW7 act	TEAD-YAP inh	MITF inh	GPR151 ag
CCN1CCN(C(c2cccnc2)c2ccc3cccnc3c2O)CC1 (stereo unspecified)	-0.2	14.6	68.0*	-0.7
CCCn1c(=O)c(C(=O)Nc2nc3ccc(C)cc3s2)c(O)c2ccccc21	-0.1	0.4	-0.5	0.8
CC(C)CCNCc1c(C(=O)O)n(Cc2ccc(Cl)cc2)c2ccccc12	0.0	13.4	-8.0	0.5
COc1ccc(-c2cc(C(=O)Nc3cccc(O)c3)no2)cc1	0.0	90.3*	0.7	-5.3
CCN(CC)C(=O)c1c(NC(=O)c2ccco2)sc2c1CCC(C(C)(C)C)C2 (stereo unspecified)	-0.1	3.2	-0.1	0.3
CCOC(=O)N1CCC(NC(=O)c2ccc(N3CC4CC(C3)c3cccc(=O)n3C4)c(NC(=O)c3ccc(C(C)(C)C)cc3)c2)CC1 (stereo unspecified)	0.4	-13.2	0.7	-0.1
COc1ccc(CNc2nccn3c(-c4cccc(NS(C)(=O)=O)c4)cnc23)cc1	-0.3	4.9	5.0	0.6
Cc1ccc(-n2c(C)cn3c4c(=O)n(C)c(=O)n(C)c4nc23)cc1	0.4	1.5	13.8	-1.3
c1nc(NC2CC2)c2[nH]c(Nc3ccc(N4CCOCC4)cc3)nc2n1	0.0	34.7*	17.5	-2.6
Cc1ccc(COc2ccc3c4c(c(=O)oc3c2)CCCC4)cc1	0.1	-19.1	10.2	-0.6
COc1cccc(NC(=O)CSC2=C(C#N)C(c3cccs3)CC(=O)N2)c1 (stereo unspecified)	-0.3	39.6*	-10.8	0.7
CCOC(=O)c1ccc(N=CC2=C(O)c3ccccc3C2=O)cc1	-0.1	48.4*	2.3	-0.5
COc1cc([C@@H]2c3cc4c(cc3[C@H](O)[C@H]3COC(=O)[C@H]23)OCO4)cc(OC)c1OC	-0.1	43.0*	4.1	4.4
O=C1NC(=O)C(=Cc2cc(Br)c(I)o2)C(=O)N1	-0.6	1.9	58.6*	-1.1
Cn1cc(CN2CCN(Cc3nccn3C)CC2)c(-c2ccc3c(c2)OCCO3)n1	0.0	0.0	2.3	4.3
CCN(CC)c1ccc(NC(=O)/C=C\c2ccccc2)cc1	-0.3	-27.2	9.1	-0.8
Cc1ccc2oc(-c3cccc(N)c3)nc2c1	-0.1	-6.5	4.5	-8.9
Cc1ccccc1-c1nc2cc(NC(=O)C(C)C)ccc2o1	0.0	66.0*	4.3	1.0
CCOC(=O)c1sc2ncnc(NC3CCN(C(=O)OCC)CC3)c2c1C	0.1	-11.8	3.3	1.0
CCn1c(/C=C/c2ccc(OC)cc2)nc2ccccc21	0.2	72.0*	-7.4	-8.5
CCOC(=O)C1=C(c2ccc(F)cc2)C(=O)c2ccccc2C1=O	-0.6	26.3	13.5	0.0
CN(C)CCNc1nc(-c2ccccc2)nc2ccccc12	-0.1	-14.4	-1.6	-0.4
CCOc1ccc(C2Oc3ccc(Br)cc3C=C2[N+](=O)[O-])cc1OCC (stereo unspecified)	-0.1	40.7*	28.8	-0.9
COc1ccc(OC)c(NC(=O)CNC(=O)c2nn(-c3ccc(OC)c(OC)c3)c(=O)c3ccccc23)c1	-0.1	39.4*	-9.9	0.1
COc1ccc(CCNC(=O)c2cc3c(s2)CCC3)cc1OC	-0.2	6.0	13.4	-0.6
SMILES	FBW7 act	TEAD-YAP inh	MITF inh	GPR151 ag
Cc1ccc(C(=O)/C=C/Nc2cccc(Cl)c2C)o1	-0.1	-13.4	10.2	-0.3
COc1cc(Nc2nc(Nc3ccc(-n4ccnc4)cc3)nc3c2ncn3-c2ccccc2)cc(OC)c1OC	-0.2	34.0*	9.2	-0.4
CC(C)COCc1ccc(O)c2ncccc12	-2.2	22.3	58.6*	0.0
CC(C)n1c(NCCN2CCOCC2)nc2c(Nc3ccc(N4CCOCC4)cc3)ncnc21	0.0	-11.1	0.2	-0.7
CCNc1ccc(C(=O)N/N=C(\C)c2cccs2)cc1[N+](=O)[O-]	-0.1	50.2*	15.5	-0.7
COc1ccc(CCNC(=O)CSc2nc3ccccc3c(=O)n2CCc2ccc(OC)c(OC)c2)cc1OC	0.0	5.7	-4.0	0.4
O=C(NNC(=O)c1ccccc1Cl)c1cccc(Br)c1	0.1	-4.4	-13.8	-1.1
CNC(=O)c1cc(F)ccc1Nc1cc(Nc2ccc(NC(C)=O)cc2)ncc1C(F)(F)F	0.0	38.1*	0.1	-0.2
COc1cc2ccccc2cc1C(=O)Nc1ccccc1-c1nc2ccccc2[nH]1	2.6*	7.1	-2.0	0.9
COc1ccc(CCNC(=O)CSc2nc3ccc(Br)cc3c3nc4ccccc4n23)cc1OC	1.9*	-13.1	5.7	-2.0
O=C(NCCn1cc(SCC(=O)N2CCCCCC2)c2ccccc21)c1c(F)cccc1F	-0.6	34.2*	7.2	2.7
